Measurements: PubChem BioAssay AID1159580 (chemical genetic matrix, 2015)
“And” between values parts separate entries of the source, which are not always exact repeats. Equal values may be shown once. The campaign covered roughly 5,500 compounds. About 2,000 (36%) were called active. About 18% were inconclusive and are not listed. Rule as the data show it: active = normalized growth mostly below about 0.91 (no sharp cut-off); inconclusive = no clear call, values can overlap the other calls; inactive = mostly above about 0.92. This is one part of the list.

Experiment: chemical genetic growth profiling, strain panel (AID 1159580);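 also: tested at 20 µM; growth read once vehicle control cultures reached saturation at 30 °C; 1 = growth at the plate median or of vehicle wells; lower values mean less growth of the strain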
Settings: growth OD

Measured: normalized growth

COc1ccc(C(=O)O)c(O)c1OC
inactive: S. cerevisiae deletion strains, locus YAL013W, strain DEP1, active compounds read low 1.05 | S. cerevisiae deletion strains, locus YBR021W, strain FUR4, active compounds read low 1.03 | S. cerevisiae deletion strains, locus YBR229C, strain ROT2, active compounds read low 1.02 | S. cerevisiae deletion strains, locus YCL029C, strain bik1, active compounds read low 0.992 | S. cerevisiae deletion strains, locus YDL035C, strain GPR1, active compounds read low 1.04 | S. cerevisiae deletion strains, locus YDL074C, strain BRE1, active compounds read low 1.04 | S. cerevisiae deletion strains, locus YDL101C, strain DUN1, active compounds read low 1.01 | S. cerevisiae deletion strains, locus YDL134C, strain PPH21, active compounds read low 1.02 | S. cerevisiae deletion strains, locus YDL185W, strain tfp1, active compounds read low 0.999 | S. cerevisiae deletion strains, locus YDL192W, strain arf1, active compounds read low 0.984 | S. cerevisiae deletion strains, locus YDR101C, strain arx1, active compounds read low 0.985 | S. cerevisiae deletion strains, locus YDR150W, strain NUM1, active compounds read low 1.01 | S. cerevisiae deletion strains, locus YDR162C, strain NBP2, active compounds read low 1.03 | S. cerevisiae deletion strains, locus YDR318W, strain mcm21, active compounds read low 0.988 | S. cerevisiae deletion strains, locus YDR388W, active compounds read low 0.988 | S. cerevisiae deletion strains, locus YDR502C, strain sam2, active compounds read low 0.994 | S. cerevisiae deletion strains, locus YEL061C, strain CIN8, active compounds read low 1.01 | S. cerevisiae deletion strains, locus YER110C, active compounds read low 0.987 | S. cerevisiae deletion strains, locus YER155C, strain BEM2, active compounds read low 1.01 | S. cerevisiae deletion strains, locus YER167W, strain BCK2, active compounds read low 1.02 | S. cerevisiae deletion strains, locus YGL078C, strain dbp3, active compounds read low 0.999 | S. cerevisiae deletion strains, locus YGL086W, strain mad1, active compounds read low 0.994 | S. cerevisiae deletion strains, locus YGL248W, strain PDE1, active compounds read low 1.02 | S. cerevisiae deletion strains, locus YGR078C, strain PAC10, active compounds read low 1.04 | S. cerevisiae deletion strains, locus YGR135W, strain pre9, active compounds read low 1 | S. cerevisiae deletion strains, locus YGR252W, strain gcn5, active compounds read low 1.06 | S. cerevisiae deletion strains, locus YHR030C, strain SLT2, active compounds read low 1.01 and 1 | S. cerevisiae deletion strains, locus YHR079C, strain IRE1 (second series), active compounds read low 0.986 | S. cerevisiae deletion strains, locus YHR079C, strain IRE1, active compounds read low 0.996 | S. cerevisiae deletion strains, locus YHR094C, strain hxt1, active compounds read low 0.987 | S. cerevisiae deletion strains, locus YHR129C, strain ARP1, active compounds read low 1.01 | S. cerevisiae deletion strains, locus YHR200W, strain rpn10, active compounds read low 0.997 | S. cerevisiae deletion strains, locus YIL066C, strain RNR3, active compounds read low 1.03 | S. cerevisiae deletion strains, locus YIL073C, strain SPO22, active compounds read low 1.02 | S. cerevisiae deletion strains, locus YIL125W, strain kgd1, active compounds read low 0.988 | S. cerevisiae deletion strains, locus YIR030C, strain dcg1, active compounds read low 0.996 | S. cerevisiae deletion strains, locus YJL095W, strain BCK1, active compounds read low 1.04 and 1.01 | S. cerevisiae deletion strains, locus YJL134W, strain LCB3, active compounds read low 1.01 | S. cerevisiae deletion strains, locus YJL168C, strain set2, active compounds read low 0.997 | S. cerevisiae deletion strains, locus YJL187C, strain SWE1 (second series), active compounds read low 1.01 | S. cerevisiae deletion strains, locus YJR043C, strain POL32, active compounds read low 1.05 | S. cerevisiae deletion strains, locus YJR066W, strain TOR1, active compounds read low 0.938 | S. cerevisiae deletion strains, locus YKL009W, strain mrt4, active compounds read low 1.01 | S. cerevisiae deletion strains, locus YKL068W, active compounds read low 0.989 | S. cerevisiae deletion strains, locus YKL085W, strain MDH1 (second series), active compounds read low 0.996 | S. cerevisiae deletion strains, locus YKL085W, strain MDH1, active compounds read low 0.996 | S. cerevisiae deletion strains, locus YKL190W, strain CNB1, active compounds read low 1.01 | S. cerevisiae deletion strains, locus YKR001C, strain vps1, active compounds read low 0.97 | S. cerevisiae deletion strains, locus YLR039C, strain RIC1, active compounds read low 1.09 | S. cerevisiae deletion strains, locus YLR058C, strain SHM2, active compounds read low 1.01 | S. cerevisiae deletion strains, locus YLR102C, strain apc9, active compounds read low 0.996 | S. cerevisiae deletion strains, locus YLR113W, strain HOG1, active compounds read low 1 | S. cerevisiae deletion strains, locus YLR262C, strain YPT6, active compounds read low 1.12 | S. cerevisiae deletion strains, locus YLR268W, strain sec22, active compounds read low 0.996 | S. cerevisiae deletion strains, locus YLR330W, strain CHS5, active compounds read low 1.01 | S. cerevisiae deletion strains, locus YLR342W, strain FKS1 (second series), active compounds read low 1.01 | S. cerevisiae deletion strains, locus YLR371W, strain rom2, active compounds read low 0.981 | S. cerevisiae deletion strains, locus YLR418C, strain cdc73, active compounds read low 1.04 | S. cerevisiae deletion strains, locus YML016C, strain PPZ1, active compounds read low 1.01 | S. cerevisiae deletion strains, locus YML032C, strain rad52, active compounds read low 1 | S. cerevisiae deletion strains, locus YML124C, strain tub3, active compounds read low 0.997 | S. cerevisiae deletion strains, locus YMR078C, strain ctf18, active compounds read low 0.998 | S. cerevisiae deletion strains, locus YMR223W, strain ubp8, active compounds read low 0.996 | S. cerevisiae deletion strains, locus YMR307W, strain GAS1, active compounds read low 1.22 | S. cerevisiae deletion strains, locus YNL067W, strain RPL9B, active compounds read low 1.02 | S. cerevisiae deletion strains, locus YNL128W, strain TEP1, active compounds read low 1.01 | S. cerevisiae deletion strains, locus YNL153C, strain GIM3, active compounds read low 1.01 | S. cerevisiae deletion strains, locus YNL183C, strain NPR1, active compounds read low 0.938 | S. cerevisiae deletion strains, locus YNL233W, strain BNI4, active compounds read low 1.02 | S. cerevisiae deletion strains, locus YNL250W, strain rad50, active compounds read low 0.991 | S. cerevisiae deletion strains, locus YNL271C, strain bni1, active compounds read low 0.995 | S. cerevisiae deletion strains, locus YNL298W, strain CLA4, active compounds read low 1.01 | S. cerevisiae deletion strains, locus YNL307C, strain MCK1, active compounds read low 0.988 | S. cerevisiae deletion strains, locus YNR052C, strain pop2, active compounds read low 0.981 | S. cerevisiae deletion strains, locus YOL012C, strain htz1 0.918 | S. cerevisiae deletion strains, locus YOL147C, strain pex11, active compounds read low 0.988 | S. cerevisiae deletion strains, locus YOR061W, strain CKA2, active compounds read low 1.01 | S. cerevisiae deletion strains, locus YOR069W, strain VPS5, active compounds read low 1.01 | S. cerevisiae deletion strains, locus YOR136W, strain idh2, active compounds read low 0.991 | S. cerevisiae deletion strains, locus YOR144C, strain elg1, active compounds read low 0.991 | S. cerevisiae deletion strains, locus YOR184W, strain ser1, active compounds read low 0.998 | S. cerevisiae deletion strains, locus YOR231W, strain MKK1, active compounds read low 1 | S. cerevisiae deletion strains, locus YOR316C, strain cot1, active compounds read low 0.992 | S. cerevisiae deletion strains, locus YPL256C, strain CLN2, active compounds read low 1.02 | S. cerevisiae deletion strains, locus YPR119W, strain clb2, active compounds read low 0.993 | S. cerevisiae deletion strains, locus YPR141C, strain kar3, active compounds read low 0.989 | S. cerevisiae deletion strains, locus YPR163C, strain tif3, active compounds read low 0.984 | S. cerevisiae deletion strains, locus YPR167C, strain met16, active compounds read low 0.99 | S. cerevisiae deletion strains, strain wtn01, active compounds read low 0.983 | S. cerevisiae strains, strain wild type, active compounds read low 1.01
